The entries come from a sample that favours hits as a whole.
OTUD3 inh = inhibitors of human OTUD3 deubiquitinase. purified OTUD3, Ub-rhodamine fluorescence, 2 h. OTU domain-containing protein 3 (Homo sapiens), Q5T2D3. inhibition, % at 25 µM. hit rate 0.7% among 47,000
UCHL1 inh = inhibitors of human UCHL1 deubiquitinase | Ubiquitin carboxyl-terminal hydrolase isozyme L1 (Homo sapiens), P09936 | purified UCHL1, Ub-rhodamine cleavage fluorescence | inhibition, % at 20 µM | hit rate 0.2% among 47,000
Target sequence (P09936 whole entry, looked up): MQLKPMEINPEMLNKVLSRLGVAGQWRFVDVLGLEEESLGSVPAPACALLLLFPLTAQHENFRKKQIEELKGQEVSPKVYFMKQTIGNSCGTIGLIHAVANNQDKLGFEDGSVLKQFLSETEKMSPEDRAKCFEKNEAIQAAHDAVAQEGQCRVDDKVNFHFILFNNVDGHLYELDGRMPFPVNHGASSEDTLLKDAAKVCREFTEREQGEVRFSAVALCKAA
Numbers without * were called inactive. Rule as the data show it: active = inhibition above about 30%; inactive = the rest.

SMILES	OTUD3 inh	UCHL1 inh
CC1CC(=O)c2c(cc3c(-c4c(O)cc(O)c5c(O)c6c(cc45)OC(C)CC6=O)c(O)cc(O)c3c2O)O1 (configuration not stated)	78.5*	83.4*
CN(C)c1ccc(CNc2nn3c(-c4cccnc4)cnc3s2)cc1	40.2*	2.7
O=C(CCc1cccnc1)N1CCCC2(CCCN2Cc2ccc(Cl)cc2)C1 (configuration not stated)	4.6	-0.6
COc1ccc(NC(=O)Cn2c(=O)n(CCCC(=O)NC3CCCC3)c(=O)c3cc(Cl)ccc32)c(OC)c1	16.0	2.8
Cc1c(OCC(=O)NCC(=O)N2CCC3(O)CCCCC3C2)ccc2c3c(c(=O)oc12)CCCC3 (configuration not stated)	41.0*	-1.4
COc1cccc(C(=O)Cn2nc3n(CCC(C)C)c(=O)c4sccc4n3c2=O)c1	0.0	4.7
COc1ccc(OC)c(-n2c(SCC(=O)N3CCc4ccccc43)nnc2-c2cccc(S(=O)(=O)N(C)C)c2)c1	32.0*	10.2
O=C(COc1ccc(Cl)cc1)Nc1onc2c1CCCC2	0.3	-2.3
COc1ccccc1CNC(=O)c1ccccc1-c1ccccc1	0.4	-0.3
Cc1nnc(-c2ccc3ccn(CC(=O)NC4CCCCCC4)c3c2)o1	9.1	1.2
CCOc1ccc(NC(=O)Cn2c(=O)n(CC(=O)NCc3ccc(C)cc3)c(=O)c3sccc32)cc1	20.3	5.1
CN(C)c1cc(-n2cnc(C(=O)NCc3ccccc3Cl)c2)ncn1	10.3	1.4
CC(=O)c1cccc(NC(=O)C(C)OC(=O)c2cc3ccccc3[nH]2)c1 (configuration not stated)	33.1*	1.0
Cc1ccc(NC(=O)CSc2nnc(-c3ccncc3)o2)cc1F	-2.0	-2.8
CCCCCCNc1ncnc2c1sc1nc(-c3ccccc3)c3c(c12)CC(C)(C)OC3	13.9	-0.8
Cc1ccc(CNC(=O)CCCn2c(=O)c3sccc3n(CC(=O)Nc3cc(Cl)ccc3C)c2=O)cc1	40.2*	-0.7
COc1ccc(N2CCN(C3=NC(CC(=O)Nc4ccccc4)C(=O)N3)CC2)cc1 (configuration not stated)	16.3	1.4
COc1cc(/C=C/C(=O)OCC(=O)Nc2ccc([N+](=O)[O-])cc2OC)ccc1O	47.2*	23.9
CCCCN1C(=O)C2C(C(=O)Nc3ccc(Oc4ccccc4)cc3)C3C=CC2(O3)C1C(=O)NC1CCCCC1 (configuration not stated)	15.7	-3.2
Cn1c2ccccc2c(=O)c2c(=O)n(-c3ccccc3)c(-c3ccc(Cl)cc3)nc21	15.6	0.8
Cc1nnc(-c2ccc3ccn(CC(=O)N4CCN(c5ccccc5)CC4)c3c2)o1	72.8*	24.7
O=C(NCc1ccco1)c1nn(C23CC4CC(CC(C4)C2)C3)cc1[N+](=O)[O-]	10.0	0.0
N#Cc1c(-c2ccc3c(c2)OCO3)ccn2nc(-c3ccco3)nc12	-10.5	-7.7
CS(=O)(=O)n1nc(NCc2ccc(F)cc2)nc1NCc1ccc(F)cc1	33.5*	2.1
COc1cccc(CC2(Cc3cccc(OC)c3)C(=O)N(Cc3ccccn3)C(=O)c3ccccc32)c1	25.6	7.2
SMILES	OTUD3 inh	UCHL1 inh
COc1cc(/C=C/C(=O)O)ccc1O	-1.2	-0.5
CC1OC(OCC2OC(Oc3c(-c4ccc(O)c(O)c4)oc4cc(O)cc(O)c4c3=O)C(O)C(O)C2O)C(O)C(O)C1O (configuration not stated)	-6.8	-0.8
O=C(Nc1cccc(C(F)(F)F)c1)N1CCCn2c(nc3ccccc32)C1	6.2	1.3
CN(Cc1ccc2c(c1)OCO2)C(=O)Cn1cnc2sc(-c3ccccc3)cc2c1=O	-96.6	-6.3
Cc1cc(C)nc(NCCC(=O)N2CCC3(CC=CCOC3)CC2)n1	9.8	-0.3
CCc1ccc(-n2ccc(=O)c(-c3nc(-c4ccncc4)no3)n2)cc1	-2.4	-2.7
O=C(CCCn1c(SCC(=O)Nc2cccc(C(F)(F)F)c2)nc2ccccc2c1=O)NCCc1ccccc1	10.5	1.4
Cc1ccc2nc(CNc3ccc(F)cc3C)cc(=O)n2c1	42.0*	31.7*
Cc1cc(C)nc(SCC(=O)N(Cc2ccco2)C2(C(=O)Nc3c(C)cccc3C)CCCCC2)n1	56.8*	2.0
CCOC(=O)N1CCC(NC(=O)c2cc(C(=O)Nc3ccc(S(=O)(=O)N4CCCCC4)cc3)ccc2CO)CC1	39.3*	5.9
Cn1c(CCN2CCCCC2)nc2cc(NC(=O)c3ccc(Cl)cc3)ccc21	8.6	-0.9
O=c1[nH]c(C2CCN(S(=O)(=O)c3ccc(S(=O)(=O)N4CCOCC4)cc3)CC2)nc2c1nnn2Cc1cccc(F)c1	-6.4	-9.7
O=c1cc(-c2ccc(O)c(O)c2)oc2cc(O[C@@H]3O[C@H](CO)[C@@H](O)[C@H](O)[C@H]3O)cc(O)c12	97.5*	31.4*
O=C1c2cccc(O)c2C(=O)c2c(O)cccc21	-97.7	-25.5
O=C1c2c(O)c(Cl)cc3c2[C@@]2(Oc4ccc(O)c5c4[C@]3(O2)[C@@H]2O[C@@H]2C5=O)[C@@H]2O[C@H]12	88.7*	84.0*
O=C(O)c1ccc(Cl)c(NC(=O)C(Sc2cccc(NC(=O)c3cccc(Cl)c3)c2)c2ccccc2)c1 (configuration not stated)	-0.9	1.1
COc1ccc(-c2nc(-c3cn(-c4cccc(Cl)c4)nn3)no2)c(OC)c1	-3.3	10.3
O=C(c1ccc(Cl)cc1)N(c1ccccn1)C1CCCCC1	43.7*	10.9
COC(=O)CC1CC2=C(C(=O)c3c(O)cccc3C2=O)C(C)O1 (configuration not stated)	24.5	5.2
Cc1ccc(CNC(=O)NC2CCN(c3ccccc3)C2=O)cc1 (configuration not stated)	16.0	2.9
COc1ccccc1-n1c(SCC(=O)N2CCc3ccccc32)nnc1-c1ccncc1	4.2	3.1
CC(C)Cn1c(=O)c2nscc2n(CC(=O)Nc2ccc(F)cc2F)c1=O	14.5	7.9
O=C(Nc1ccccc1)C1COc2ccccc2C1 (configuration not stated)	0.2	-2.6
Oc1ccc2c3c1[C@@H](O)C1OC1[C@]31Oc3cccc4c3[C@](C=C[C@@H]4O)(O2)O1 (some centres not stated)	-7.3	0.2
O=C(Cn1c(=O)n(CCCC(=O)N2CC=C(c3ccccc3)CC2)c(=O)c2ccccc21)NCCC1=CCCCC1	37.4*	3.1
SMILES	OTUD3 inh	UCHL1 inh
O=C(Nc1cccc(-c2nc3ccccc3[nH]2)c1)c1cc2ccccc2oc1=O	1.1	0.0
O=C(Nc1ccccc1F)c1cncc(NS(=O)(=O)c2ccccc2)c1	6.0	5.5
CC(C)CCN1C(=O)C2C(C(=O)Nc3ccc(Oc4ccccc4)cc3)C3C=CC2(O3)C1C(=O)NC1CCCCC1 (configuration not stated)	30.1*	4.0
COc1ccc(NC(=O)c2nnc(C(=O)NCCN3CCCCCC3)s2)cc1	33.6*	6.1
O=C(/C=C/c1ccco1)c1cccc([N+](=O)[O-])c1	47.2*	19.3
COc1ccc(-c2nn3c(c2C)NC(=O)CC3C(=O)Nc2ccc3c(c2)OCO3)cc1 (configuration not stated)	5.2	4.4
COc1ccc2nc(Nc3ncc4c(n3)CCCC4=O)nc(C)c2c1	8.4	-1.9
O=C(Cn1c(=O)n(-c2ccccc2)c(=O)c2ccc(C(=O)NCc3ccc4c(c3)OCO4)cc21)NCCC1=CCCCC1	57.6*	2.9
